Assay results as given in PMC7862700, “An all-to-all approach to the identification of sequence-specific readers for epigenetic DNA modifications on cytosine”.

Columns and labels:
Assay in all cases: DAPPL (digital affinity profiling via proximity ligation, sequencing); 10 mM Tris-HCl pH 7.5, 50 mM NaCl, 1 mM DTT, 4% glycerol, room temperature, 30 min; GST-TFs on glutathione beads, 16-mer random dsDNA library, 0.1% formaldehyde crosslink after washing; high values mean tight binding
Conditions in all cases: protein: recombinant; tags: N-terminal GST; dsDNA, one strand shown
FLI1 = target: T1, FLI1 (Homo sapiens, UniProt Q01543 1-452)
T1 sequence: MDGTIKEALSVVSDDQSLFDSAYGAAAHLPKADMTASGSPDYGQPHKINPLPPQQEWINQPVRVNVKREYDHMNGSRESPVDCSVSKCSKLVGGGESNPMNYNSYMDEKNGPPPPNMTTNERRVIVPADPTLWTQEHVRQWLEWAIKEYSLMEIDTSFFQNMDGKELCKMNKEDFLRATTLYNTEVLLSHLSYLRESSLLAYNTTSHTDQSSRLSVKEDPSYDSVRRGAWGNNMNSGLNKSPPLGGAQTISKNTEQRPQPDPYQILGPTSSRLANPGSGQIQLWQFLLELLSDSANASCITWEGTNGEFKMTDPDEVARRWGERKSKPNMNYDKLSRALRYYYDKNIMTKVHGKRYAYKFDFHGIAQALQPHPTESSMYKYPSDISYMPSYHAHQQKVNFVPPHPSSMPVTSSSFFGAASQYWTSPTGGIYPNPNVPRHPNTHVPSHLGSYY
Procedure, shortened: (§1)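 Beads coated with glutathione captured GST-fused human transcription factors that had been expressed in yeast, and the factors were then given DNA barcodes and pooled with a tag-only sample. The pools were incubated with 200 nmole of a random double-stranded 16-mer DNA library in Tris/NaCl/DTT/glycerol buffer for 30 min at room temperature, washed, crosslinked with 0.1% formaldehyde and proximity-ligated with BsaI/T4 ligase at 37 °C for 1 h. PCR amplification and Illumina NextSeq500 sequencing came last. Binding signal is each hexamer's read frequency for a factor divided by its frequency for the tag-only sample.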

ELK1 = target: T2, ELK1 (Homo sapiens, UniProt P19419 1-428)
T2 sequence: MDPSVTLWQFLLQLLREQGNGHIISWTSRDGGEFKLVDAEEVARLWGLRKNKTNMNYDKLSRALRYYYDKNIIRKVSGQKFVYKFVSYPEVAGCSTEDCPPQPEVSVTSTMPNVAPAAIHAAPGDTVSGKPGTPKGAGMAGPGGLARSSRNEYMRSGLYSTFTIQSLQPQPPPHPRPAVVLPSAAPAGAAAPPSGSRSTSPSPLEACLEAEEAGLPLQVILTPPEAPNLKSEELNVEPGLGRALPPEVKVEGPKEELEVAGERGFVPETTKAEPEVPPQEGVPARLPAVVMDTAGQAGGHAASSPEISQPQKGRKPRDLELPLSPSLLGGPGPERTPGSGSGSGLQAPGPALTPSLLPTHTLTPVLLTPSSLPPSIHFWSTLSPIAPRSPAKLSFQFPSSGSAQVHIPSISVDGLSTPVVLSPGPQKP
Procedure, shortened: as §1

GABPA = target: T3, GABPA (Homo sapiens, UniProt Q06546 1-454)
T3 sequence: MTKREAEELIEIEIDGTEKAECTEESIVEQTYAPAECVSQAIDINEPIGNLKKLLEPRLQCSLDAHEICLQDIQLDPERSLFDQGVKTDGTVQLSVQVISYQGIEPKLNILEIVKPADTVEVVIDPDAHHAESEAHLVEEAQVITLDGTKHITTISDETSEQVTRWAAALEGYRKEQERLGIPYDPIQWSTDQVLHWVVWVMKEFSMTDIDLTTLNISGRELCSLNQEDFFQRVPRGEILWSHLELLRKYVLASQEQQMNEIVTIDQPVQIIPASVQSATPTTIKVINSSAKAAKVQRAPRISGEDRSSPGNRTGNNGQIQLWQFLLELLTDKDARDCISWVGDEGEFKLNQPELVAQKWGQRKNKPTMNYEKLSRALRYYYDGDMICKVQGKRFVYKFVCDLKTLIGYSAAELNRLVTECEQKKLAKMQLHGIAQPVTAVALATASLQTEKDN
Procedure, shortened: as §1

ERG = target: T4, ERG (Homo sapiens, UniProt P11308 1-479)
T4 sequence: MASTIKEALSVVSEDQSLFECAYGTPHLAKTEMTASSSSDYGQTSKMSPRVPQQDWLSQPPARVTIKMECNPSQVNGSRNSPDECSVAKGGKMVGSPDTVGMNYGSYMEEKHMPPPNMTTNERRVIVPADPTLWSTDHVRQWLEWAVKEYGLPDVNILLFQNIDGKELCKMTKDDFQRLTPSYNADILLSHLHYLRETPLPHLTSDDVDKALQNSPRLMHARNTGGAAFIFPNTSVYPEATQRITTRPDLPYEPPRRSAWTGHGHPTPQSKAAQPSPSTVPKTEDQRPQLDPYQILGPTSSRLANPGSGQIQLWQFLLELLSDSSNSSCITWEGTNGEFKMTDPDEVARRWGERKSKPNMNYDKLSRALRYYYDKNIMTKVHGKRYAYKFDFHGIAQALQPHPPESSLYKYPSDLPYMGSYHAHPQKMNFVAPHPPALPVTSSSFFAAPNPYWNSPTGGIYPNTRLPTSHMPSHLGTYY
Procedure, shortened: as §1

ELF1 = ELF1 (Homo sapiens, UniProt P32519 1-619)
Procedure, shortened: as §1

EHF = target: T5, EHF (Homo sapiens, UniProt Q9NZC4 1-300)
T5 sequence: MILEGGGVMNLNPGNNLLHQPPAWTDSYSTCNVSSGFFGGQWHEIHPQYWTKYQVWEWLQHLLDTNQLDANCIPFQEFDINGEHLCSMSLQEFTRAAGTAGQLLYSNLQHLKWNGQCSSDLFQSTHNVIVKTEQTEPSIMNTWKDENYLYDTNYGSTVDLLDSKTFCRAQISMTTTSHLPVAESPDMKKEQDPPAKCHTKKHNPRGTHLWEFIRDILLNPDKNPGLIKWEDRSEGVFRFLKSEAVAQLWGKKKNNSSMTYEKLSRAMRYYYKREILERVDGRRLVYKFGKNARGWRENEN
Procedure, shortened: as §1

SPI1 = SPI1 (Homo sapiens, UniProt P17947 1-270)
Procedure, shortened: as §1

SPIB = SPIB (Homo sapiens, UniProt Q01892 1-262)
Procedure, shortened: as §1

ELK3 = target: T6, ELK3 (Homo sapiens, UniProt P41970 1-407)
T6 sequence: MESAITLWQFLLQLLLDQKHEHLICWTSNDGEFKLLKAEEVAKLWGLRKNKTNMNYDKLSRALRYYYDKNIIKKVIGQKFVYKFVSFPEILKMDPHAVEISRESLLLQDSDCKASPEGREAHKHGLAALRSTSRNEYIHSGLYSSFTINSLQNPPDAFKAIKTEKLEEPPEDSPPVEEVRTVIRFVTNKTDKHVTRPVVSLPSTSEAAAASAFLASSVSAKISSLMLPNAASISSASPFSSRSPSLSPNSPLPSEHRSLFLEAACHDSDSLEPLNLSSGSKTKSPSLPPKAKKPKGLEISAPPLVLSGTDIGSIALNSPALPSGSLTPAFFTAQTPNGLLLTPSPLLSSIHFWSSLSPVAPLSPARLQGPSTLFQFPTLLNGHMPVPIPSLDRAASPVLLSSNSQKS
Procedure, shortened: as §1

Chain of SPIB (Q01892 whole entry): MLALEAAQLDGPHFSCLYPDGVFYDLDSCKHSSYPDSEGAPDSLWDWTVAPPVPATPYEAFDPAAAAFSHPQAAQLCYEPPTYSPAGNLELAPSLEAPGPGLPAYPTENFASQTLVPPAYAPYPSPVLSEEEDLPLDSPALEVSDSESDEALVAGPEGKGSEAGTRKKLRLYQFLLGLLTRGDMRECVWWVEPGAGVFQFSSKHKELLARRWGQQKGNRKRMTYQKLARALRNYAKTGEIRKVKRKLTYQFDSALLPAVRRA
Chain of ELF1 (P32519 whole entry): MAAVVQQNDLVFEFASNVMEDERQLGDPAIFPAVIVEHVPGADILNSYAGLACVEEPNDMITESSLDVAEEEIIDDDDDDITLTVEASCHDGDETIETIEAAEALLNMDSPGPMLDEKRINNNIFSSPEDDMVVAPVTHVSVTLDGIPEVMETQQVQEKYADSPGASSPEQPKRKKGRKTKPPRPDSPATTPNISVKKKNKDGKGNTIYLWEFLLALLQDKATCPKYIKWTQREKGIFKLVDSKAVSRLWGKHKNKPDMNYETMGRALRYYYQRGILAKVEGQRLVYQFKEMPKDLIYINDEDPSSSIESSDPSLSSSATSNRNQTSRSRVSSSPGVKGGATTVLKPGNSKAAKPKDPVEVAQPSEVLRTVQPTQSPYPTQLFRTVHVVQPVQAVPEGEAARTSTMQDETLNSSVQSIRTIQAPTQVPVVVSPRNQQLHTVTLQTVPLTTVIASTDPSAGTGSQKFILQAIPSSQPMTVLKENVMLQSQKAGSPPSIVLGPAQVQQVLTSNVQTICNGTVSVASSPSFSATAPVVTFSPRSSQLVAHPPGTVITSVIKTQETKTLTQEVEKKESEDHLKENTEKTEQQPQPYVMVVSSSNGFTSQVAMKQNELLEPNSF

In the case of TAATCA, the binding signal (FLI1) is reported as 1.17 fold enrichment (6-mer frequency, TF over GST control), the binding signal (ELK1) is reported as 1.14 fold enrichment (6-mer frequency, TF over GST control) and the binding signal (GABPA) is reported as 1.25 fold enrichment (6-mer frequency, TF over GST control). The binding signal (ERG) was 1.07 fold enrichment (6-mer frequency, TF over GST control), the binding signal (ELF1) was 1.16 fold enrichment (6-mer frequency, TF over GST control) and the binding signal (EHF) was 1.08 fold enrichment (6-mer frequency, TF over GST control). The binding signal (SPI1) was 1.07 fold enrichment (6-mer frequency, TF over GST control), the binding signal (SPIB) was 1.16 fold enrichment (6-mer frequency, TF over GST control) and the binding signal (ELK3) was 1.09 fold enrichment (6-mer frequency, TF over GST control).
